Inconclusive results are not listed. Unmarked numbers belong to inactive results. The call rests on the fitted dose curve; in most records, active means well fitted cell-killing curve with a large enough effect in the repeat runs; inconclusive means weak or mixed curves; inactive means flat fitted curve, though single readings scatter.
experiment: qHTS assay to identify small molecule antagonists of the TGF-beta/Smad signaling pathway - cell viability counter screen (AID 1346824); conditions: SBE-bla HEK293T viability, CellTiter-Glo luminescence; series mostly up to 76.8 µM; viability change, negative = cytotoxic: at the top concentration; further: nearly all actives have a fitted effect of over 50% in size
Text: U.S. Tox21 Program National Center for Advancing Translational Sciences [NCATS] NIH Chemical Genomics Center [NCGC] U.S. Environmental Protection Agency [EPA] National Institutes of Environmental Health Sciences [NIEHS] National Toxicology Program [NTP] U.S. Food and Drug Administration [FDA] Tox21 Assay Overview: Transforming growth factor beta (TGF-beta) superfamily consists of a large number of structurally related dimeric proteins that act as hormones or local mediators in regulating a wide range of biological functions. This superfamily includes TGF-betas themselves, the bone morphogenetic proteins (BMPs) and the activins. These ligands induce oligomerization of serine/threonine receptor kinases and phosphorylate the cytoplasmic signaling molecules of Smad protein family. CellSensor SBE-bla HEK 293T cell line (Life Technologies, Carlsbad, CA), responsive to TGF-beta was used to screen Tox21 10K compound library for identification of agonists/antagonists of the Smad signaling pathway. This cell line contains a beta-lactamase reporter gene under control of the Smad binding element (SBE) stably integrated into HEK 293T cells. Also cytotoxicity of the compounds was tested in parallel by measuring the cell viability using CellTiter-Glo assay system in the same wells.
Tox21 Assay Protocol Summary: SBE-bla HEK 293T cells were dispensed at 4,000/well in 5 uL of assay medium into black wall/clear-bottom 1536-well plates using a Multidrop Combi (ThermoFisher Scientific, Waltham, MA) dispenser. After the assay plates were incubated at 37 C and 5% CO2 for an overnight, 23 nL of compounds dissolved in DMSO, positive controls or DMSO only was transferred to the assay plate by a Pintool station (Kalypsys, San Diego, CA). Compound transfer was followed by the addition of 1 uL of 0.25 ng/mL TGF-beta1 or assay buffer using two separate tips of Flying Reagent Dispenser (FRD, Aurora Discovery, San Diego, CA). The assay plates were incubated at 37 C and 5% CO2 for 5 hr. One uL of LiveBLAzer B/G FRET substrate (Life Technologies) was added using a Flying Reagent Dispenser (FRD, Aurora Discovery, San Diego, CA) and the plates were incubated at room temperature for 2 hr. Fluorescence intensity (405 nm excitation, 460 nm and 530 nm emissions) was measured using an Envision plate reader (PerkinElmer, Shelton, CT). For cytotoxicity read, 4 uL of CellTiter-Glo reagent (Promega Corporation, Madison, WI) was added to each well of the assay plates using FRD. After 30 min incubation at room temperature, the luminescence intensity was measured using ViewLux plate reader (PerkinElmer).
On the % scale 0 is the no-effect control and ±100 the full control effect.

Going from O=Cc1cccc(Br)c1 to Nc1ccccn1, the “viability change, negative = cytotoxic” value rises from -2.92% to 13.4%.

Going from Clc1cc(Cl)cc(Cl)c1 to CNC(=O)Nc1ccc(Cl)c(Cl)c1, the “viability change, negative = cytotoxic” value falls from 21.6% to -17.9%.

Compared with CCCCCCC#CC(=O)OC, CCCCCCCCCCCCSC is lower in “viability change, negative = cytotoxic” value: 5.47% for the first, -13.2% for the second.

Going from C=C(C)C(=O)OCC1CCCO1 (stereo not given) to CC1CCC(CO)CC1 (stereo not given), the “viability change, negative = cytotoxic” value rises from 1.2% to 5.95%.

Going from CCCOC(=O)CC to CCCCCC(=O)OCCc1ccccc1, the “viability change, negative = cytotoxic” value rises from -9.93% to -2.49%.

Going from COc1ccnc(CS(=O)c2nc3cc(OC(F)F)ccc3[nH]2)c1OC (stereo not given) to O=C1c2ccccc2C(=O)c2cc(O)ccc21, the “viability change, negative = cytotoxic” value rises from -2.18% to 10.8%.

First: c1ccc(CCc2ccccc2)cc1
Second: OCCc1ccccn1
The “viability change, negative = cytotoxic” value of the first is lower: -10.2% for the first, 0.69% for the second.

Going from CCOc1ccccc1OCC to CCCCOCCOC(=O)COc1cc(Cl)c(Cl)cc1Cl, the “viability change, negative = cytotoxic” value falls from 3.32% to 0.198%.

Compared with CCCCOCCOC(=O)CCCCCCCCC(=O)OCCOCCCC, C=CCCCCCCCCC(=O)OCC is higher in “viability change, negative = cytotoxic” value: -0.339% for the first, 4.07% for the second.

First: CNCCO
Second: C=CC(=O)OCCCl
The “viability change, negative = cytotoxic” value of the first is lower: -11.9% for the first, -4.9% for the second.

Going from CC1(C)[C@@H]2CC[C@@]1(C)[C@H](O)C2 to CCCO[Si](OCCC)(OCCC)OCCC, the “viability change, negative = cytotoxic” value falls from 1.27% to -2.5%.

Compared with COc1c(N2CCNC(C)C2)c(F)cc2c(=O)c(C(=O)O)cn(C3CC3)c12 (stereo not given), O=C(O)c1cn(C2CC2)c2cc(N3CCNCC3)c(F)cc2c1=O is higher in “viability change, negative = cytotoxic” value: 0.472% [at 35.3 µM] for the first, 1.11% [at 35.3 µM] for the second.

Compared with Cc1cccc(C)c1NC(=O)CC12CCCN1CCC2, CCOc1c(N2CCOCC2)cnn(C)c1=O is lower in “viability change, negative = cytotoxic” value: 1.13% [at 35.3 µM] for the first, -4.58% [at 35.3 µM] for the second.

Compared with C[N+]1(C)[C@@H]2CC(OC(=O)[C@H](CO)c3ccccc3)C[C@H]1[C@@H]1O[C@@H]12 (stereo not given in full), CN1[C@@H]2CC[C@H]1CC(OC(=O)C(O)c1ccccc1)C2 (stereo not given in full) is higher in “viability change, negative = cytotoxic” value: 0.0423% [at 35.3 µM] for the first, 0.153% [at 35.3 µM] for the second.

Compared with CC(=O)N[C@H]1[C@H]([C@H](O)[C@H](O)CO)OC(C(=O)O)=C[C@@H]1N=C(N)N, CC(=O)N1C[C@H](O)C[C@H]1C(=O)O is higher in “viability change, negative = cytotoxic” value: -6.93% [at 35.3 µM] for the first, 4.15% [at 35.3 µM] for the second.

First: Cc1ccc(C(=O)Nc2ccc(S(=O)(=O)O)c3cc(S(=O)(=O)O)cc(S(=O)(=O)O)c23)cc1NC(=O)c1cccc(NC(=O)Nc2cccc(C(=O)Nc3cc(C(=O)Nc4ccc(S(=O)(=O)O)c5cc(S(=O)(=O)O)cc(S(=O)(=O)O)c45)ccc3C)c2)c1
Second: CC1(C)OC[C@@H](COC(=O)CCc2ccc(OC[C@@H](O)CNCCNC(=O)N3CCOCC3)cc2)O1
The “viability change, negative = cytotoxic” value of the first is higher: 11.7% [at 35.3 µM] for the first, -0.601% [at 35.3 µM] for the second.

Going from CC(COc1ccccc1)NN (stereo not given) to CCC(C)(CN(C)C)OC(=O)c1ccccc1 (stereo not given), the “viability change, negative = cytotoxic” value rises from -2% [at 35.3 µM] to -1.75% [at 35.3 µM].

Going from CC(C)COC(=O)c1ccc(N)cc1 to Cc1c(N)c(=O)n(-c2ccccc2)n1C, the “viability change, negative = cytotoxic” value falls from 3.14% [at 35.3 µM] to 0.92% [at 35.3 µM].

For CC(=O)OCC(=O)[C@@]1(O)[C@H](C)C[C@H]2[C@@H]3CCC4=CC(=O)C=C[C@]4(C)[C@@]3(F)[C@@H](O)C[C@@]21C, the “viability change, negative = cytotoxic” value was 2.99% [at 35.3 µM].

CC(C)C[C@@H](N)C(=O)O showed a viability change, negative = cytotoxic of -3.28% [at 15.8 µM].

Going from CCN[C@@H]1C[C@H](N)[C@@H](OC2OC(CN)=CCC2N)[C@H](O)[C@H]1O[C@H]1OC[C@](C)(O)[C@H](NC)[C@H]1O (stereo not given in full) to NC(N)=NCCN1CCCCCCC1, the viability change, negative = cytotoxic falls from 6.56% [at 0.29 µM] to 2.08% [at 0.29 µM].
